# Residue numbers refer to the chain shown, from its start. In all, about 5,800 sequences were measured (“enrichment r”: median about 0.54, highest 2% from about 16 on). The list comes from a sample in which the highest values are over-represented; it also holds similar and randomly drawn sequences.
# B1: chr17:48622902:48623135:-|CDS|ENSG00000170689|control|control|control (ssRNA)
# RNA: GGGAGUUCUACAGUCCGACGAUCUACCAGACGCUGGAGCUAGAGAAGGAGUUUCUGUUCAAUAUGUACCUCACCAGGGACCGUAGGCACGAAGUGGCCAGACUCCUCAAUCUGAGUGAGAGACAAGUCAAAAUCUGGUUUCAGCAACAGAGGAUUGAGCAUCA
# B2: chr13:99866285:99866388:+|CDS|ENSG00000125246|unk|FALSE|unique (ssRNA)
# RNA: GGGAGUUCUACAGUCCGACGAUCUAUUCUCUACGCCCGGCAAAAGAUUGUUGUCAUAGCGAAAGCCUUUGGUCUCCAAGCCAUAGAUCUGGUGUACAUUGACUUUCGAGAUGGAGCUGGGCUGCUUAGACAGUCACGAGAAGGCAACAGAGGAUUGAGCAUCA
# B3: ENSG00000198589:be:win_1301|CDS|ENSG00000198589|bound_else_gene|NA|bound_elsewhere_windowed (ssRNA)
# RNA: GGGAGUUCUACAGUCCGACGAUCCAUCUCCUAAGGACAACCCUUCAAUUUUUGUUCAUUCACCACAUGCACUCAUGCUCCAGGAUGUAAAGGCAGUUUUAACACAUUCCAUCCAAAGUGCAAUGCAUUCAAUUGGAGGAGUACCAACAGAGGAUUGAGCAUCA
# B4: chr15:59095394:59095499:+|3pUTR|ENSG00000157450|unk|FALSE|unique (ssRNA)
# RNA: GGGAGUUCUACAGUCCGACGAUCUAAAUACCAUCCUUAAUACUGGGAACAGAAUACAACCCAUAUAAAUCAGAUGCAGGUGGUAGUCACAUCACCAGAGUGAUCAGUAUAAAUUUUCUUGGUGUAUCCUUUUCCUUUCAACACCAACAGAGGAUUGAGCAUCA
# B5: chr1:193029531:193029688:-|CDS|ENSG00000116750|unk|total|mutant (ssRNA)
# RNA: GGGAGUUCUACAGUCCGACGAUCUUGAUAUCUUCACUUUUAUAUUUUACCGGUAAUUAAUAAUGCUUGUGCUACUCAAGCCACCGUGAGUGUGUUACUGAACUGUACCCACCAGGAUGUCCAUUCCGGCGAGACAUUAUCAGACAACAGAGGAUUGAGCAUCA
# B6: chrX:115010634:115010735:-|CDS|ENSG00000123496|msi1|FALSE|unique (ssRNA)
# RNA: GGGAGUUCUACAGUCCGACGAUCUGGAUCAUCAGAGAACAAGCCUAUCAGAUCCAGUUAUUUCACUUUUCAGCUUCAAAAUAUAGGUGAUGUAAACCAACAAACAACUUCAAAUUCAUUGUUUCUAGUUUAGGCCAUUUACAACAACAGAGGAUUGAGCAUCA
# B7: chr1:193029531:193029688:-|CDS|ENSG00000116750|unk|FALSE|unique (ssRNA)
# RNA: B5 RNA with C49U, C50A, C83U, C84A, C125U, C126A
# B8: chr7:30424526:30425710:-|three_prime_utr|ENSG00000106100|control|control|control (ssRNA)
# RNA: GGGAGUUCUACAGUCCGACGAUCAAACUCCCUAAGUACCCGCUACAAUUCUGCAGAAAAAGAAUGUGUCUUGCGAGCUGUUGUAGUUACAGUAAAUACACUGUGAAGAGACUUUAUUGCCUAUUAUAAUUAUUUUUAUCUGAACAACAGAGGAUUGAGCAUCA
# B9: chr9:137457406:137457901:-|CDS|ENSG00000165802|control|control|control (ssRNA)
# RNA: GGGAGUUCUACAGUCCGACGAUCCGCCUGUCCCUCGUCUCCAACGGCUGCUACGAGGGCAGCCUCUCAGAGGAGCCCAGCAUUAGGAAGCCCGCAGGCGAGGGCCCUCAGCCUCGAGUGUACACCAUCUCUGGGGAGCCUGCCCAACAGAGGAUUGAGCAUCA
# B10: ENSG00000070961:be:win_4451|3pUTR|ENSG00000070961|bound_else_gene|NA|bound_elsewhere_windowed (ssRNA)
# RNA: GGGAGUUCUACAGUCCGACGAUCGUUUUGAAGCAACUGUUUAAUUUUUAAAAUUUUUGAAAACUUGCUAAUAACCUUUUGUUCAGAAUUUAGUAGAUUGUUUAAUGCAGGACAUCAACUACAUAAUGAAAGAUGCUUGAAAUGCAACAGAGGAUUGAGCAUCA
# B11: chr10:62095068:62095169:+|3pUTR|ENSG00000150347|msi1|FALSE|unique (ssRNA)
# RNA: GGGAGUUCUACAGUCCGACGAUCCCAUUUGCUUCAAUUAAUUAUUUACCUUCCUGUGGAAUAAUAUAUAUAUAUAUAUUUAAUAGAACCAUAGAUAGACUAGUAGAAUUUAGAUUAUAAAUGUGUGAGUGCAGAUUAUCCUGCCAACAGAGGAUUGAGCAUCA
# B12: chr2:224511460:224511569:-|CDS|ENSG00000036257|unk|FALSE|bound_elsewhere (ssRNA)
# RNA: GGGAGUUCUACAGUCCGACGAUCGAAAGCCAGAAAUUUUUAGCAGAAAAUAGUGCUUCAGUAUAUAUAAAGAAAGUAGAAGCUAGAAUUAAUGAAGAAAUAGAACGAGUGAUGCACUGCCUUGACAAAUCAACGGAAGAACCACAACAGAGGAUUGAGCAUCA
# B13: chr14:44928120:44928223:-|3pUTR|ENSG00000179454|unk|FALSE|unique (ssRNA)
# RNA: GGGAGUUCUACAGUCCGACGAUCUAGUACAGCAGGCCUCCCAGUGCUGAUGUAAAUAUUUGAGCAGUGUUUAGUACCAUUCUUAGUGCAUAUUAAUUUUUUUAUAUAUCCUUAUAAUUUUAGUUUUUUAAGAUCUUUGCUUUUCAACAGAGGAUUGAGCAUCA
# B14: ENSG00000039319:stop:overlap|stop_codon|ENSG00000039319|stop_codon|NA|stop_codon (ssRNA)
# RNA: GGGAGUUCUACAGUCCGACGAUCCCAACUCUAGUUUACCAUUAGAAAUAGAAUUAGUGUUUUUCAUUAUAGAACAUCUUUUUUAGUGAAAGAAUGUGCCAUAUUACAUAUUGCAACCUAAUUUGUUAAAACUAACUCCAGCACCAACAGAGGAUUGAGCAUCA
# B15: chr10:62095068:62095169:+|3pUTR|ENSG00000150347|msi1|total|mutant (ssRNA)
# RNA: GGGAGUUCUACAGUCCGACGAUCCCAUUUGCUUCAAUUAAUUAUUUACCUUCCUGUGGAAUAAUAUAUAUAUAUAUAUUUAACCGAACCACCGACCGACCCGCCGAAUUCCGAUUAUAAAUGUGUGAGUGCAGAUUAUCCUGCCAACAGAGGAUUGAGCAUCA
# B16: chr2:224511460:224511569:-|CDS|ENSG00000036257|unk|total|mutant (ssRNA)
# RNA: B12 RNA with U40C, A41C, U50C, A51C, U76C, A77C, U83C, A84C, U100C, A101C
# B17: chr9:21239001:21239365:-|three_prime_utr|ENSG00000228083|control|control|control (ssRNA)
# RNA: GGGAGUUCUACAGUCCGACGAUCCAAAAUUUUCAAAUGUUUUCAGGAGUGUAAAGAAGCAUCAUGUAUACCUGUGCAGGCACUAGUCCUUUACAGAUGACCAUGCUGAUGUCUCCUUUCAUCUAUUUAUUUAAAUAUUUAUUUCAACAGAGGAUUGAGCAUCA
# B18: chr7:127374855:127374969:-|CDS|ENSG00000048405|unk|FALSE|unique (ssRNA)
# RNA: GGGAGUUCUACAGUCCGACGAUCCCUAGAAGCCAUAUAUCCAAGUGUGGACAAACGAGAAUAUAUUAUUAAGCUAGAACCCAUAGAAACUAAUCAAAAUGCAGUAUUUCAAUAUAUUUCGAGGACUGAUAAUCCUAUUGAAGUCAACAGAGGAUUGAGCAUCA
# B19: chr7:127374855:127374969:-|CDS|ENSG00000048405|unk|total|mutant (ssRNA)
# RNA: B18 RNA with U26C, A27C, U74C, A75C, U83C, A84C
# B20: chr6:89631235:89631336:+|3pUTR|ENSG00000135299|msi1|FALSE|unique (ssRNA)
# RNA: GGGAGUUCUACAGUCCGACGAUCUGAAGUUUGAAAGCUCAGAUUAAGCAAGCCAUGCCAAGAAACUGGACGAUGUGUAAGCCUAGACUCUAAAAUUCAAGAUGUGUGAAAUAAUAUAAGUCAAAAGCAAGAAAAACGUAAUCCCAACAGAGGAUUGAGCAUCA
# B21: chr14:44928120:44928223:-|3pUTR|ENSG00000179454|unk|total|mutant (ssRNA)
# RNA: B13 RNA with U24C, A25C, U71C, A72C, U83C, A84C, U120C, A121C
# Molecular target: MSI1 full-length (mouse, UniProt Q61474 1-362)
# Assay: nsRBNS (natural sequence RNA bind-n-seq); RBNS binding buffer (assumed for nsRBNS): 25 mM Tris pH 7.5, 150 mM KCl, 3 mM MgCl2, 0.01% Triton X-100, 500 ug/ml BSA, 20 U/ml SUPERase-In, 4 C; UNK is unkempt and MSI1 is Musashi-1; names of the RNAs are library labels; protein concentration not given here; high values mean tight binding
# Chain of MSI1 full-length (Q61474 whole entry): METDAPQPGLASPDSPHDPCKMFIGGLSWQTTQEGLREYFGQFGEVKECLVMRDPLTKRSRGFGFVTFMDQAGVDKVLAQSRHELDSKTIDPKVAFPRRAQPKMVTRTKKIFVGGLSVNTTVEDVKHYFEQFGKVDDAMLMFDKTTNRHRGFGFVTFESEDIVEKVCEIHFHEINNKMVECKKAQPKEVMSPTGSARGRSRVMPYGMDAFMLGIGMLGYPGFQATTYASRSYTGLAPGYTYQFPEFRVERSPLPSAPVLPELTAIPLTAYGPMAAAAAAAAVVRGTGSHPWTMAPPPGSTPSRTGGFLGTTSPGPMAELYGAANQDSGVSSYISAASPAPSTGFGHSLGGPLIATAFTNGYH
row,Binder,binding signal [enrichment R]
1,B1,0.411
2,B2,0.39
3,B3,0.284
4,B4,0.744
5,B5,1.15
6,B6,1.74
7,B7,30
8,B8,3.46
9,B9,0.4
10,B10,0.619
11,B11,21.1
12,B12,36.5
13,B13,35.6
14,B14,0.848
15,B15,9.42
16,B16,0.432
17,B17,0.493
18,B18,28.2
19,B19,0.508
20,B20,0.258
21,B21,8.16

# From publication PMC12136788
